Assay outcomes as filed in PubChem BioAssay.
Cycloheximide cs = counter-screen hit for Shiga toxin inhibitors, cycloheximide. cell reporter, cycloheximide protein synthesis inhibition counterscreen. max response, %. 300,000 tested, 12% active; in the data active = max response mostly above about 13%, no sharp cut-off; inactive = mostly below about 14%; also: read at 38.3 µM for the half of the compounds with a filed dose; 0% is about no effect
NS1 function inh = blocks influenza NS1 protein function; Potency, µM (titrated, usually from 46.1 µM), for inactives: top-dose activity, positive = more growth; 270,000 tested, 0.4% active; AID 2326; calls by dose curve; also: potency is read from the fitted curve at half-maximal effect; actives are rising curves; nearly all actives have a fitted effect of over 50% in size
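OD600 was taken as the measure of yeast growth restored by compound in an NS1-expressing S. cerevisiae strain. Cells had been washed out of glucose medium and diluted 1:100 into galactose -URA medium, pH 6.0.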
Shiga inhibitor = blocks Shiga toxin action in Vero cells | Vero cells, Shiga toxin protein synthesis inhibition reporter | inhibition, % at 38.7 µM | 290,000 tested, 9.2% active | AID 2315; in the data active = inhibition mostly above about 28%, no sharp cut-off; inactive = mostly below about 43%; also: 0% is about no effect
Pf growth 48h = P. falciparum growth inhibition at 48 hours (one generation); AID 504832; P. falciparum luciferase growth in erythrocytes, 48 h; Potency, µM (top dose mostly 28.7 µM), inactives show at the highest dose activity change, negative = inhibition, hits mostly inhibitors; 310,000 tested, 5.9% active; also: potency is read from the fitted curve at half-maximal effect; % is scaled to controls: 0 for no effect and ±100 for the full control effect
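Read-out is firefly luciferase luminescence from an integrated reporter in P. falciparum, so falling signal marks reduced parasite growth. Infected erythrocytes were at 2% hematocrit and 0.1% parasitemia (final) in Albumax-supplemented RPMI 1640.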
Pf growth 96h = P. falciparum growth inhibition at 96 hours | Potency, µM (series often up to 28.7 µM), for inactives: top-dose activity change, negative = inhibition, usual class: inhibitors | P. falciparum luciferase reporter growth, 96 h | 320,000 tested, 6.9% active; also: potency is read from the fitted curve at half-maximal effect; % is scaled to controls: 0 for no effect and ±100 for the full control effect
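96 h incubation, 37 C, 5% CO2, of luciferase-reporter P. falciparum-infected RBCs (2% hematocrit, 0.05% parasitemia final) with test compounds; endpoint luminescence.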
* marks the source's active call; other numbers are inactive results; ? = inconclusive; nt = no result given. Shown are actives, neighbours in structure and some others; about 21% of the full set was active somewhere. Unless noted, calls follow the shape of the dose curve; as a rule, active = well fitted inhibition curve with a large enough effect; inconclusive = small, poorly fitted or top-dose-only effect, or another doubt; inactive = no such curve, though single readings can be large or run the other way.

SMILES	Cycloheximide cs	NS1 function inh	Shiga inhibitor	Pf growth 48h	Pf growth 96h
O=C(Cc1ccc(Cl)cc1)Nc1ccc(Cl)cn1	44*	5%	67*	147%	-1%
COc1ccc(N(C(C)C(=O)NN=C2CCCC2)S(C)(=O)=O)cc1 (stereo not drawn)	10	nt	-11	42%	1.9µM*
Cc1ccc(NC(=O)C(=O)c2c[nH]c3ccccc23)cc1	33*	-8%	47*	69%	20%
COCC(=O)N1CCC(Oc2ccc(C(=O)NCc3cc(C(C)C)no3)cc2)CC1	8	-16%	6	3%	?
CCOc1ccc2nc(N3CCC(C(=O)N4CCC5(CC4)OCCO5)CC3)sc2c1	41*	-53%	119	23%	47%
CC(C)(C)[C@@H]1C=C(C(=O)N2CCN(Cc3ccc4c(c3)OCO4)CC2)O[C@H](OCc2ccc(CO)cc2)C1	4	-12%	-20	10µM*	12µM*
N#C/C(=C\c1c[nH]c2ccc(Br)cc12)c1ccccn1	13	4%	22	?	9.3µM*
N#Cc1ccc(OCC(=O)NNC(=S)NC2CCCCC2)cc1	nt	nt	nt	-8%	-18%
COc1ccc(-c2nn(-c3ccccc3)cc2C(=O)NC(=S)Nc2cc(Cl)ccc2Cl)cc1	-2	0%	-2	2.9µM*	5.2µM*
CCOC(=O)Cn1c(=NC(=O)c2cccs2)sc2cc(C(=O)OC)ccc21	44*	29%	72*	99%	59%
COC(=O)c1cccc(C23CC4(C2)[C@H](CN(Cc2cccnc2)[C@@H]4c2ccccc2)C3c2ccc(Cl)nc2)c1 (stereo partly drawn)	2	7%	23	13µM*	12µM*
O=C(CSc1nnc(-c2ccc(C(F)(F)F)cn2)o1)Nc1ccccc1Cl	15	5%	8	246%	147%
COc1ccc(-c2csc(Nc3ccccn3)n2)cc1OC	37*	-4%	67*	148%	?
O=C(C1Cc2ccccc2CN1S(=O)(=O)c1ccc(F)cc1)N1CCCCC1 (stereo not drawn)	-2	-49%	14	-16%	nt
C=CCn1c(SCc2csc(C)n2)nc2sc3c(c2c1=O)CCC(C)C3 (stereo not drawn)	-2	16%	17	12µM*	?
Cc1ccc(NC(=O)C(C)OC(=O)c2ccc(NS(=O)(=O)c3ccc(F)c(F)c3)cc2)cc1 (stereo not drawn)	-3	4%	-3	-44%	?
C=CCNC(=S)Nc1ccc2nsnc2c1	0	7%	11	18%	?
COc1ccc(/C=C/C(=O)OCC(=O)NCc2ccco2)cc1OC	-3	8%	12	7%	-2%
CCc1nc2sc3ccccc3c(=O)c2c(=O)n1Cc1ccc(OC)cc1	-2	-23%	14	-14%	?
O=C(O)c1ccccc1C(=O)N1CC=C(c2ccccc2)CC1	27*	-2%	72	?	37%
CCOC(=O)C1CCCN(S(=O)(=O)c2ccc3c(c2)N(C(C)=O)CCO3)C1 (stereo not drawn)	-3	-7%	-6	10%	-2%
COc1ccc(C2Nc3ccccc3C(=O)N2c2ccccc2)cc1Cn1cc([N+](=O)[O-])cn1 (stereo not drawn)	7	-5%	-10	13µM*	5.2µM*
CCOC(=O)CNS(=O)(=O)c1cc(-c2nnc(Nc3ccc4c(c3)OCO4)c3ccccc23)ccc1C	1	?	-5	2.3µM*	?
CC1CC(C)(C)NC(C)c2ccccc21 (stereo not drawn)	-6	-4%	-13	-6%	11%
Cn1c(=O)c2ncn(CC(=O)O)c2n(C)c1=O	-2	4%	-4	18%	8%
SMILES	Cycloheximide cs	NS1 function inh	Shiga inhibitor	Pf growth 48h	Pf growth 96h
Cc1[nH]c2ccccc2c1-c1nc2ccccc2[nH]c1=O	9	8%	64*	19%	19%
CCN(CC)C(=S)SCC(=O)Nc1ccc(F)cc1	14	-52%	12	0%	39%
COc1ccc(NC(=O)c2ccccc2)c([N+](=O)[O-])c1	32*	nt	74*	172%	211%
COc1cc(-c2ncc3ccccn23)cc(OC)c1OC	-1	-2%	-10	nt	?
CC1CCC(NC(=O)C(NS(=O)(=O)c2cccc3nsnc23)C(C)C)CC1 (stereo not drawn)	-1	-6%	2	5%	7%
CCn1cc(C(=O)N(C)c2ccccc2F)c2cc(OC)c(OC)cc2c1=O	-6	4%	11	nt	0%
C=CCSc1nnc2c(n1)[nH]c1c(C)cccc12	40*	-44%	60*	nt	12µM*
Cn1c(=O)c(C(=O)c2ccccc2)nc2ccccc21	-5	3%	-18	nt	1%
CCOc1ccccc1NC(=O)C1CCN(S(=O)(=O)c2cccc3cccnc23)CC1	-5	-55%	-3	nt	-20%
CCc1nc2cccnc2n1-c1ccc(CC(=O)O)cc1	-3	4%	1	-18%	10µM*
CCOC(=O)C1CCN(C(=O)c2cc3ccc(OC)cc3[nH]2)CC1	27*	-8%	48	140%	285%
COc1cc2c(cc1Cl)C(=O)C(F)(c1ccccc1)C(=O)N2 (stereo not drawn)	-2	-3%	-8	?	-5%
